D3 ag = D3 dopamine receptor (human) agonism; hit rate 0.58% among 410,000; P35462; AID 652048; max activation, %; D3R DiscoveRx beta-arrestin cells, luminescence, 90 min; in the data active means max activation above about 30%; further: 0% is about no effect
Target sequence (P35462 whole entry, looked up): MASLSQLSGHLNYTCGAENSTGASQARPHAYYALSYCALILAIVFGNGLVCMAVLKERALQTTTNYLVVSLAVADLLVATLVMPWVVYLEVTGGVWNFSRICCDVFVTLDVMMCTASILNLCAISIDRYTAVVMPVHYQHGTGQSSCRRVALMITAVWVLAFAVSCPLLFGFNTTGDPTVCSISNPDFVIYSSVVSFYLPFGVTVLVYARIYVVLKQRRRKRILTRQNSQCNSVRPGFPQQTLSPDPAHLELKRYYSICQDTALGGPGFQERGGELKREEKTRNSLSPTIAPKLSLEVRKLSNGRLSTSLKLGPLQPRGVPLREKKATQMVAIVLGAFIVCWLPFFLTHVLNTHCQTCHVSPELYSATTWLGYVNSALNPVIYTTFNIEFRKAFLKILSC
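Cells at 1500/well, incubated overnight, then treated with pinned compounds (dopamine as control) for 90 min at 37 degrees C. DiscoveRx reagent added for 30 - 60 minutes at room temperature; luminescence read.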
DT40 TDP1 no CPT = qHTS for Inhibitors of human tyrosyl-DNA phosphodiesterase 1 (TDP1): qHTS in cells in absence of CPT; Potency, µM (highest dose often 46.2 µM), inactives show at the highest dose activity change, negative = growth inhibition, most hits filed as inhibitors; AID 686978, 2013; hit rate 15% among 420,000; DT40 Tdp1-/- hTDP1 cells, no CPT, ATP luminescence, 48 h; further: potency means the concentration at half of the fitted maximal effect; on the % scale 0 is the no-effect control and ±100 the full control effect; nearly all actives have a fitted effect of over 55% in size
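Stably hTDP1-transfected Tdp1-null chicken DT40 cells were treated with library compounds minus camptothecin and grown for at least 48 hr at 37 °C, after which cellular ATP was quantified by luminescence.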
ClpP mod = qHTS Assay for Activators of ClpP; ATP-dependent Clp protease proteolytic subunit (Bacillus subtilis (strain 168)), P80244; purified B. subtilis ClpP, FRET peptide cleavage, 20 min; Potency, µM (top dose mostly 57.5 µM), without a hit: at the top dose activity change, negative = active; hit rate 1.9% among 340,000; AID 651965, 2013; active means well fitted falling curve with a large enough effect; inconclusive means small, poorly fitted or top-dose-only effect; inactive means no such curve, though single readings can be large or run the other way; further: potency means the concentration at half of the fitted maximal effect; the source files actives as falling curves though it sought activators and does not explain the sign; nearly all actives have a fitted effect of over 65% in size
Target sequence (P80244 whole entry, looked up): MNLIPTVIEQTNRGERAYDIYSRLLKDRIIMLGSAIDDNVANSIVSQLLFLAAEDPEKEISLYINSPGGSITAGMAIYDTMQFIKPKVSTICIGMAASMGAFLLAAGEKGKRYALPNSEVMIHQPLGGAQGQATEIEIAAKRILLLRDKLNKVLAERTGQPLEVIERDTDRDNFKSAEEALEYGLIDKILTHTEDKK
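Purified B. subtilis ClpP, 10 microg/mL final in Tris/HCl pH8 with KCl, BSA, glycerol and Tween-20, cleaved an Abz/nitrotyrosine-quenched decapeptide. Fluorescence (ex 320, em 430) was read at 0 and 20 min at room temperature. Delta was normalized to 5.8 microM ADEP and DMSO/no-enzyme controls.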
DRD3 antagonist = antagonists of human D3 dopamine receptor; AID 652054; hit rate 2.5% among 360,000; P35462; D3R cells, DiscoveRx beta-arrestin luminescence, antagonist mode; active compounds read low; max response, negative = inhibition, %; in the data active means max response below about -50%; inconclusive means no clear call, values can overlap the other calls; further: on the % scale 0 is the no-effect control and ±100 the full control effect
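Cells expressing the human receptor were seeded at 1500 cells/well, incubated overnight at 37 degrees C in 5% CO2, then exposed to library compounds with dopamine controls for 90 minutes at 37 degrees C before luminescent detection.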
DT40 TDP1 CPT = DT40-hTDP1 cell growth loss with CPT | chicken DT40 Tdp1-/-;hTDP1 cells + 20 nM CPT, ATP luminescence, 48 h | Potency, µM (top dose mostly 46.2 µM), for inactives: at the highest dose activity change, negative = growth inhibition, actives largely listed as inhibitors | hit rate 12% among 420,000; further: potency means the concentration at half of the fitted maximal effect; on the % scale 0 is the no-effect control and ±100 the full control effect; nearly all actives have a fitted effect of over 55% in size
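Chicken DT40 Tdp1-/- cells stably complemented with human TDP1 were seeded at 400 cells/well in medium containing 20 nM camptothecin, exposed to pin-transferred compounds, and grown at 37 °C for at least 48 hr. Viability was read as ATP luminescence.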
IL1B secr inh = inflammasome signaling inhibition, IL-1 beta readout | THP-1 LPS/ATP IL-1B secretion, AlphaLISA, 16 h; active compounds read low | activity change, % at 57.5 µM | hit rate 4.7% among 360,000; in the data active means activity change below about -50%; inconclusive means mostly about -30% to -49%; further: on the % scale 0 is the no-effect control and ±100 the full control effect
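Secreted IL-1B measured by AlphaLISA bead assay after 16 h compound exposure of THP-1 cells; compounds (final up to 57.5 uM) added 1 h before LPS (250 ng/mL) and ATP (1.25 mM) stimulation; lower signal means less secretion.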
Numbers without * were called inactive; i = inactive; ? = inconclusive; · = not tested or not shown. An excerpt weighted towards active compounds, which were near 21% of everything screened. Unless noted, the call rests on the fitted dose curve; in most records, active means well fitted inhibition curve with a large enough effect; inconclusive means small, poorly fitted or top-dose-only effect; inactive means flat fitted curve, though single readings scatter.

SMILES | D3 ag | DT40 TDP1 no CPT | ClpP mod | DRD3 antagonist | DT40 TDP1 CPT | IL1B secr inh
O=C(Nc1ccc(Cl)cc1)c1cc(Br)ccc1OCC(=O)N1CCOCC1 | -22 | ? | -19% | -13 | ? | -92*
Cc1ccc(S(=O)(=O)N2CCCCCC2)cc1C(=O)NCc1ccccn1 | 8 | ? | · | 3 | -12% | 19
N#Cc1cc(-c2ccccc2)nc(N2CCNCC2)n1 | -13 | ? | · | -23 | -5% | -12
COc1ccc(CCN2C(=O)CC(NCCc3ccc(S(N)(=O)=O)cc3)C2=O)cc1OC (configuration not stated) | 1 | ? | 1% | -2 | -19% | 33
COc1ccc(/C=C2\N=C(c3ccccc3Cl)NC2=O)cc1 | -5 | 0.82µM* | -5% | -5 | 5.8µM* | ?
CCn1c(SCc2ccc(F)cc2Cl)nc(=O)c2c(C(=O)OC)cc(C3CC3)nc21 | 0 | 18µM* | -3% | · | 16µM* | ·
COc1ccc(CNC(=O)c2cn(Cc3ccc(OC(C)=O)cc3)c(=O)s2)cc1 | 1 | ? | 0% | 0 | ? | 5
Cc1ccc(NC(=O)CN(C)C(=O)COC(=O)c2ccc(NC(=O)CC#N)cc2)cc1 | -7 | 7% | -3% | 21 | 12% | -2
COc1cc(/C=C2/SC(=O)NC2=O)ccc1OC(=O)c1ccco1 | -1 | 16µM* | 1% | -20 | 16µM* | -22
COc1ccc(/C=C/C(=O)Nc2nc3n(n2)C(c2ccc(F)cc2)C=C(c2ccccc2)N3)cc1 (configuration not stated) | 1 | 3.7µM* | -11% | · | 5.2µM* | ·
CCOc1ccc(OCCC(=O)OCC(=O)NCc2ccc(Cl)cc2)cc1 | 2 | -5% | -4% | 16 | 10% | 4
CCOC(=O)c1cc(OC)c2cccc(CN3CCC(C)(C(=O)NCCOC)C3)c2c1 (configuration not stated) | 11 | ? | 4% | 17 | ? | 12
Cc1cnc(CN2CCCC(C(=O)c3ccc4c5c(cccc35)CC4)C2)[nH]1 (configuration not stated) | -17 | ? | · | -53* | ? | -26
COc1ccc(NC(=O)C(=O)N/N=C\c2ccc(CNC(=O)C(=O)Nc3ccc(C)c(C)c3)o2)c(OC)c1 | 18 | 9.2µM* | · | 35 | 5.2µM* | 28
COc1ccc(C(=O)NC(C(=O)NCC(=O)Nc2c(C)cccc2C)C(C)C)cc1 (configuration not stated) | 0 | 4% | -1% | 10 | -6% | -12
Cc1ccc(CNC(=O)c2cc(C3CC3)nc3c2c(C)nn3-c2cccc(Cl)c2C)cc1 | -1 | -23% | ? | · | -8% | ·
CCOc1ccccc1C(=O)NC1CC2CCCC(C1)N2Cc1nnnn1Cc1ccco1 (configuration not stated) | 1 | 16µM* | 1% | 10 | ? | ?
O=[N+]([O-])c1ccc(N2CCN(C(=S)Nc3ccc(F)cc3F)CC2)cc1 | 1 | 8.2µM* | · | -13 | 6.5µM* | -8
Cc1ccc(-c2cnc(NCc3c(F)cccc3Cl)n2C)cc1 | -10 | 23µM* | -26% | · | 15µM* | ·
COc1cccc(O)c1O | · | 4.6µM* | · | · | 3.7µM* | ·
O=C(Nc1cccc(C(=O)O)c1)Nc1ccccc1Cl | 7 | 2% | · | 16 | -8% | 12
COc1ccc(CCNC(=O)c2cc(Cl)nc3ccccc23)cc1 | 9 | -1% | -7% | 18 | ? | 44
CCOc1ccc(OCC)c(NC(=O)CN2CCN(CC(=O)NC(C)C)CC2)c1 | 10 | ? | -4% | 4 | 15µM* | 1
CCN(CC)S(=O)(=O)c1cccc(C(=O)N/N=C/c2ccc([N+](=O)[O-])o2)c1 | -20 | ? | -2% | -21 | 21µM* | -89*
COc1cccc(C2=CC(c3ccccc3)n3nnnc3N2)c1 (configuration not stated) | -10 | 3.7µM* | 0% | -6 | 5.8µM* | 7
SMILES | D3 ag | DT40 TDP1 no CPT | ClpP mod | DRD3 antagonist | DT40 TDP1 CPT | IL1B secr inh
CC1(Cc2ccc(F)cc2)C(=O)Nc2ccc(S(=O)(=O)NC3CCCCC3)cc21 (configuration not stated) | 5 | ? | -3% | 14 | ? | 0
Cc1cc(C(=O)CN2c3cccc4cccc(c34)S2(=O)=O)c(C)n1C | -8 | 3.3µM* | -5% | -10 | 4.6µM* | 62
O=C(CSc1c2c(nc3ccc(Cl)cc13)CCCC2)NCCCN1CCOCC1 | -6 | ? | 3% | -29 | ? | -93*
CN(C)CCN1C(=O)c2ccccc2N(C)c2ccccc21 | -16 | ? | · | · | -24% | ·
CC(=O)OCOC(=O)CN(CC(=O)OCOC(C)=O)c1ccccc1OCCOc1ccccc1N(CC(=O)OCOC(C)=O)CC(=O)OCOC(C)=O | · | 1.6µM* | · | · | 1.4µM* | ·
Cn1c(=O)c(=O)n(C)c2cc(S(=O)(=O)N3CCCC3C(=O)Nc3ccccc3F)ccc21 (configuration not stated) | 2 | -1% | ? | 12 | 6% | 19
Cc1ccc(CNC(=O)Cn2ncc3c(C)n(Cc4ccc(Cl)cc4)c(C)c3c2=O)cc1 | -1 | ? | 1% | · | ? | ·
CCCN(CCC)CCCNC(=O)c1sc2nc3n(c(=O)c2c1C)CCC3 | -17 | -11% | ? | · | 6% | ·
N#CC1(c2ccccc2)CCC(NCCc2ccccc2)CC1 (configuration not stated) | -18 | 18µM* | 0% | -54* | ? | ?
O=C(NCCC1CCCCN1S(=O)(=O)c1ccc(F)cc1)C(=O)NC1CCCC1 (configuration not stated) | -13 | ? | 1% | -12 | ? | -6
Cc1cnc(C2OCCO2)c2cccc([N+](=O)[O-])c12 | -7 | ? | -1% | -28 | -18% | -19
Cc1ccc(NCc2cc3cc4c(cc3n(CC(=O)Nc3ccc(C)cc3)c2=O)OCCO4)cc1 | 0 | 8.2µM* | 4% | · | 7.3µM* | ·
Cc1nn(-c2ccccc2)c2sc(C(=O)Nc3cccc(Cl)c3)cc12 | 4 | 23µM* | -30% | · | ? | ·
CCNC(=O)CCC(N)C(=O)O (configuration not stated) | · | -8% | · | · | 5% | ·
O=C(Nc1ccc(Cl)cc1)Nc1csc([N+](=O)[O-])c1 | -11 | 9.2µM* | · | -14 | 18µM* | ·
CC1(C)CCC(=O)N2CC[C@H]3c4cc5ccccc5nc4C[C@@H]1[C@H]32 | 0 | -10% | -2% | -19 | -7% | 9
Cc1ccccc1-n1c(SCc2ccc(Cl)cc2)nc2[nH]ncc2c1=O | 0 | 18µM* | -2% | · | 16µM* | ·
COc1cc2c(C(=O)NCc3ccc(C)o3)cn(CC(C)C)c(=O)c2cc1OC | 1 | ? | -26% | -12 | -23% | 5
